Test [1] addresses T1, Aspartate--tRNA(Asp/Asn) ligase (Mycobacterium tuberculosis (strain ATCC 25618 / H37Rv)) (UniProt P9WFW3).
T1 sequence (whole entry): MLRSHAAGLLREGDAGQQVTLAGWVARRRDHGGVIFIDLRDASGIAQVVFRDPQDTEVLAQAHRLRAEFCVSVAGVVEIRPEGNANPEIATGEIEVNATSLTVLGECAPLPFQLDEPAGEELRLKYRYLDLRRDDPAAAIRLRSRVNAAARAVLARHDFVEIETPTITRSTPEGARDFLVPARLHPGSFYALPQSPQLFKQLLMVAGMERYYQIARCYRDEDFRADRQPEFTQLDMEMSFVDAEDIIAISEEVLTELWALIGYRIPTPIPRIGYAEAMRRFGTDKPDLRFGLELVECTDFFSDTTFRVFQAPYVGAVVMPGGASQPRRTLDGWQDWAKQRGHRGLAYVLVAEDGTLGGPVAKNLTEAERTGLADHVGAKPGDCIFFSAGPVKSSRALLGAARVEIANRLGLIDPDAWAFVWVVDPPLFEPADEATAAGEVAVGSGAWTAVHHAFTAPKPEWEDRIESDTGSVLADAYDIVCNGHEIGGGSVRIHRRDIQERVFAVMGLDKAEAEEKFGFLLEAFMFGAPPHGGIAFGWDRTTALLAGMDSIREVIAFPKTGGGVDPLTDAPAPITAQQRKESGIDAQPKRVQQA
Briefly: Assay for Asp RNA synthetase-1 from Mycobacterium tuberculosis. The class given is functional. Set-up: scale not given: direction of the effect not stated beside the values. As to conditions: 30 µM.

The target in test [2] is Shiga toxin 2 (Escherichia coli O157:H7) (UniProt P09385+P09386). Put plainly: E. coli 0.157:H7 Shiga Toxin SOP - stx2 screening assay. It is filed as functional. Set-up: scale not given: direction of the effect not stated beside the values. The note with it: 30 µM.

On to `CC(C)(C)c1cn2nc(N3CCOC(Cn4cncn4)C3)sc2n1` (stereo unspecified), for which the values for the Percent Effect in test [1] and in test [2] were -2.01% and -8.88%, respectively.
On to `CCOc1ncccc1NC(=O)c1sccc1C`, for which the Percent Effect in test [1] was -0.501%; in test [2], -11.1%.
In the same order, the values of `CN(C)C(=O)CS(=O)(=O)Cc1cc(Cl)c2c(c1)OCCCO2` are 4.36% and 29.6%.
`COCCN1CC[C@@H]2OC[C@H](C(=O)NCc3cccs3)C[C@@H]2C1`: the Percent Effect is 2.37% in test [1] and -14.7% in test [2].
On the same counts, the results for `O=C(NC1(c2cccc(F)c2)CCOCC1)c1ccoc1` are 2.05% and -19.4%.
On the same counts, the results for `COc1cc(CNC2CCc3nc(C)nn3C2)cc2c1OCCO2` (stereo unspecified) are -2.19% and -2.67%.
In the same order, the values of `Cc1cnn(CC2CCCN2Cc2ncc(-c3ccccc3)o2)c1` (stereo unspecified) are 4.6% and 25.3%.
Regarding `O=C(NCCN1CCC(c2cccs2)CC1)c1ccccc1C(F)(F)F`, the Percent Effect in test [1] is -10.3%; in test [2] it was -49.7%.
In the case of `CSCCC(=O)N1CCCC1c1ccsc1` (stereo unspecified), the Percent Effect is 2.62% in test [1] and 4.03% in test [2].
With `c1ccc(CN2CCOCC3(CCN(C4CCOCC4)C3)C2)cc1` (stereo unspecified), the Percent Effect is 6.57% in test [1] and 12.2% in test [2].
As to `CC(C)(C)n1ncc2c1CCCC2NCc1cccc2c1OCO2` (stereo unspecified), the Percent Effect is -0.568% in test [1] and -1.18% in test [2].
On the same counts, the results for `O=C(C1CC1)N1CCN(Cc2coc(-c3ccc(Cl)cc3)n2)CC1` are -1.18% and 7.92%.
With `Cc1[nH]nc2ncc(C(=O)N3CCN(CC(C)C)CC3)cc12`, the Percent Effect was -2.36% in test [1] and 33.6% in test [2].
As for `Fc1ccc(OCc2noc(CN3CCc4cncnc4C3)n2)cc1`, the results for the Percent Effect in test [1] and in test [2] were -0.7% and -1.88%, respectively.
In the same order, the values of `COc1cccc(-c2nccnc2C2CCN(C(C)=O)CC2)c1` are -3.41% and 16.4%.
In the same order, the values of `Cc1ccc(C#N)cc1NC(=O)NC1CCCN(c2ncccn2)C1` (stereo unspecified) are 1.97% and -2.85%.
Take `CC(C)(C)C(=O)N1CCC2(COCc3cnc(N4CCOCC4)nc32)C1` (stereo unspecified): the Percent Effect in test [1] is 3.22%; in test [2], -15.4%.
For `O=C1CC(c2ccccc2)C2(CCN(Cc3ccccn3)CC2)N1` (stereo unspecified), the results for the Percent Effect in test [1] and in test [2] were 2.57% and -17.4%, respectively.
On to `CCN(Cc1ccco1)C(=O)Nc1cc(C(F)(F)F)c[nH]c1=O`, for which the Percent Effect in test [1] was determined as 3.71%; in test [2], 34.2%.
Take `CC(=O)N1CCN(Cc2csc(-c3cnn(C)c3)n2)CC1`: the Percent Effect is -1.03% in test [1] and -1.47% in test [2].
Take `O=c1c(-c2ccnc(NC3CCOCC3)n2)cnc2sc(Cl)cn12`: the Percent Effect in test [1] was -3.81%; in test [2] it was -50%.
On to `CC(Cn1cccn1)NC(=O)NCc1cccs1` (stereo unspecified), for which the Percent Effect in test [1] is -7.69%; in test [2] it was -7.84%.
Consider `Cc1ccc2cc(CNCCCO)c(=O)[nH]c2c1`, for which the Percent Effect in test [1] is -1.41%; in test [2], -9.65%.
For the molecule `CCc1nnc2n1CCN(C(=O)c1cc3cc(F)ccc3[nH]1)C2`, the Percent Effect in test [1] was -1.91%; in test [2], -31.4%.
`COc1ccsc1C(=O)N1CCCC(n2nc(C)nc2C)C1` (stereo unspecified): the values for the Percent Effect in test [1] and in test [2] were 0.571% and 6.02%, respectively.
On the same counts, the results for `CN1CCC(c2nnc(CN3CCC(O)CC3)n2C)CC1` are 10.8% and -2.24%.
As to `CCN(Cc1cccc2c1OCO2)C(=O)NC1CC1`, the Percent Effect is -0.162% in test [1] and -11% in test [2].
On the same counts, the results for `COc1ccc2cc(C3CN(C(=O)C4CCOCC4)CCO3)ccc2c1` (stereo unspecified) are 0.234% and 7.44%.
On the same counts, the results for `CC(C)(C)OC(=O)N1CCCC[C@H]1C(=O)NCc1nccs1` are -1.06% and -16.6%.
With `O=C(CCc1ccc(Cl)s1)N1CCCC(n2cncn2)C1` (stereo unspecified), the Percent Effect came to 2.08% in test [1] and 5.05% in test [2].
In the same order, the values of `CNC(=O)CCc1cc(C)nc(C2CCCN2)c1` (stereo unspecified) are 0.0149% and -4.41%.
On the same counts, the results for `c1cnn(CCNCc2csc(-c3ccsc3)n2)c1` are -3.52% and -113%.
In the same order, the values of `CC(C)NC(=O)N1CCN(CC2CC2)CC2(CC(=O)N(C)C2)C1` (stereo unspecified) are 0.324% and -11.9%.
Turning to `c1cc(-c2cnccn2)cc(-c2ccn(CCN3CCCC3)n2)c1`, the Percent Effect in test [1] was 1.97%; in test [2] it was -29.3%.
On the same counts, the results for `Cc1nc(CN2CCCN(C(=O)C(C)OCC3CC3)CC2)cs1` (stereo unspecified) are -3.97% and -12.8%.
For the molecule `COc1ccc(NC(=O)Cn2nc(C)ccc2=O)cc1OC`, the Percent Effect in test [1] was -0.697%; in test [2], -5.66%.
As for `O=C(c1cccc(F)c1)N1CCOC(c2nc(-c3ncccn3)no2)C1` (stereo unspecified), the figures for the Percent Effect in test [1] and in test [2] were -5.54% and 3.39%, respectively.
In the same order, the values of `Cc1oncc1C(=O)N1CCC2(C1)CN(c1cccnc1)C(=O)CN2C` (stereo unspecified) are -6.17% and -13.7%.
For the molecule `Cc1ccc(NC(=O)Nc2cnc(N3CCN(C)CC3)nc2)c(Cl)c1`, the Percent Effect in test [1] was -3.19%; in test [2], -20.4%.
In the same order, the values of `O=C(O)c1ccc2ccc(N3CCN(CC4CC4)CC3)n2c1` are -6.96% and -15.7%.
In the same order, the values of `CCCn1nc2c(cc1=O)CN(Cc1cc(C)on1)CC2` are 10% and -9.16%.
For the molecule `Cc1cnn(CC2CCCN2C(=O)c2ccc3[nH]nnc3c2)c1` (stereo unspecified), the Percent Effect in test [1] is -3.83%; in test [2], -49.7%.
Consider `CCOc1ccc(Cl)c(C(=O)N2CCN(CCO)CC2)n1`, for which the Percent Effect in test [1] worked out at 0.455%; in test [2], 15.7%.
On the same counts, the results for `Cc1ccc(CNC(=O)Nc2cc(C(F)(F)F)c[nH]c2=O)cn1` are -6.46% and 8.32%.
In the same order, the values of `c1coc(-c2noc(CN3CC(n4cccn4)C3)n2)c1` are -3.52% and 24.7%.
For `Cc1nc(NC(=O)CNC(=O)c2c(F)cccc2Cl)n[nH]1`, the Percent Effect turned out to be 6.53% in test [1] and 3.62% in test [2].
With `CCNC(=O)N1CCC2(C1)c1ccccc1S(=O)(=O)N2CCC(C)C` (stereo unspecified), the values for the Percent Effect in test [1] and in test [2] were -0.553% and -1.22%, respectively.
For `Cc1cc(C)n(Cc2cccc(C(=O)NCCN3CCOCC3)c2)n1`, the results for the Percent Effect in test [1] and in test [2] were 5.71% and -69.3%, respectively.
Regarding `CCc1nnc2n1CCN(CC(=O)Nc1cc(C(C)(C)C)nn1C)C2`, the values for the Percent Effect in test [1] and in test [2] were 0.589% and 28.9%, respectively.
`O=C(COc1cccc(Br)c1)N1CCOCC1c1ncon1` (stereo unspecified): the Percent Effect in test [1] is -0.929%; in test [2] it was 9.16%.
As to `Cc1n[nH]c(C)c1-c1cnc(CC2CCN(C)C2)cn1` (stereo unspecified), the Percent Effect was -0.897% in test [1] and -18.2% in test [2].
In the same order, the values of `CCc1nc(CN(CC(N)=O)C(C)C)cs1` are 0.799% and -3.84%.
On the same counts, the results for `CCOC1CCCN(C(=O)c2cnc3c(cnn3C3CCCC3)c2)C1` (stereo unspecified) are 2.51% and 15.6%.
On the same counts, the results for `CCNC(=O)c1nnc2ccc(N3CCOCC3)cc2n1` are 0.9% and -20.2%.
Consider `COc1ccc(C2CCCN2C(=O)NCCNc2ncccn2)cc1` (stereo unspecified), for which the Percent Effect in test [1] is 10.2%; in test [2] it was -17.2%.
On to `Cc1ccc(Cn2ccc(NS(C)(=O)=O)n2)cc1`, for which the Percent Effect in test [1] was 2.05%; in test [2] it was -19.8%.
On the same counts, the results for `Cc1cc(C(=O)N2CCCC(n3cncn3)C2)c(C)n1C1CC1` (stereo unspecified) are -2.4% and 9.3%.
In the same order, the values of `Cn1nccc1C1CCN(Cc2csc(-c3ncccn3)n2)CC1` are 5.92% and -10.6%.
On the same counts, the results for `COc1ccccc1CC(=O)NS(=O)(=O)c1cncc(Br)c1` are -6.19% and 10.1%.
For `OC[C@H]1CC[C@]2(CC1)CN(Cc1ccccc1F)Cc1ccccc1O2`, the Percent Effect in test [1] was -2.81%; in test [2], 20.1%.
Take `COc1c(CNC2CCCc3ccccc32)c(C(C)C)nn1C` (stereo unspecified): the Percent Effect was -0.233% in test [1] and -10.1% in test [2].
On the same counts, the results for `O=C(c1ccsc1)N1CC(C(=O)N2CCOCC2)C2(CCOCC2)C1` (stereo unspecified) are -3.83% and -2.66%.
`Cc1nc(N(C)C)nc2c1COCC21CCN(C(=O)NC(C)C)C1` (stereo unspecified): the Percent Effect in test [1] is 2.63%; in test [2] it was -1.42%.
In the case of `COCCNC(=O)Nc1ccc(-n2cncn2)c(F)c1`, the figures for the Percent Effect in test [1] and in test [2] were -2.66% and 12.3%, respectively.
In the same order, the values of `CCc1nc(C2CCCN2C(=O)CCc2ccc3c(c2)OCO3)no1` (stereo unspecified) are 3.41% and 6.69%.
Turning to `CCN1CC(C(=O)N2CCC(Oc3ccccc3Cl)CC2)CC1=O` (stereo unspecified), the Percent Effect in test [1] is 2.64%; in test [2] it was -34.4%.
In the same order, the values of `CCOCCCC(=O)NCCC(=O)N1CCN(c2ccccn2)CC1` are 0.809% and -65.6%.
In the same order, the values of `Cc1cnn(CC2CN(Cc3nc(N)c4ccccc4n3)CCO2)c1` (stereo unspecified) are 3.58% and 20.2%.
As for `O=c1c2sccc2nc2n1CCN(Cc1cccs1)CC2`, the results for the Percent Effect in test [1] and in test [2] were 6.74% and 8.96%, respectively.
On the same counts, the results for `Cc1cc(C)n(CC2CCCN2C(=O)c2cccc3[nH]ncc23)n1` (stereo unspecified) are -2.45% and -17.6%.
On the same counts, the results for `CN(C)c1ncccc1CNC(=O)N1CCCC1c1ccsc1` (stereo unspecified) are 2.25% and 5.76%.
In the same order, the values of `COc1ccc(CN2CCn3cc(CN4CCCCC4)nc3C2)cc1` are 4.3% and -5.01%.
Consider `CC(C)NC(=O)NCCCc1cc(N)n(-c2ccccc2)n1`, for which the Percent Effect is -8.28% in test [1] and -2.61% in test [2].

Source of the values: ChEMBL document CHEMBL3988442, “University of Dundee, Small-Polar-MMV Screening Library” (2021).
